Measured values reported in publication PMC7862700, “An all-to-all approach to the identification of sequence-specific readers for epigenetic DNA modifications on cytosine”.

Tests used:
Assay in all cases: DAPPL (digital affinity profiling via proximity ligation, sequencing); 10 mM Tris-HCl pH 7.5, 50 mM NaCl, 1 mM DTT, 4% glycerol, room temperature, 30 min; GST-TFs on glutathione beads, 16-mer random dsDNA library, 0.1% formaldehyde crosslink after washing; high values mean tight binding
FEV = biological target: T1, FEV (Homo sapiens, UniProt Q99581 1-238); conditions: protein: recombinant; tags: N-terminal GST; dsDNA, one strand shown
T1 sequence: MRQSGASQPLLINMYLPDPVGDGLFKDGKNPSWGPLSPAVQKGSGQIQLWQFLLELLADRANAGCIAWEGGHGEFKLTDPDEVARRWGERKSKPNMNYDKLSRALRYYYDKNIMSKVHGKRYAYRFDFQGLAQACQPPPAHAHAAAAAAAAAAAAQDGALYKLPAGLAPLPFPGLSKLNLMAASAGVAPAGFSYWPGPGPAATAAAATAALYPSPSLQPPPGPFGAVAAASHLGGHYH
Procedure, shortened: (§1)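 After expression in yeast as GST fusions, human transcription factors were bound to glutathione beads, DNA-barcoded and mixed with a tag-only sample. The pools were incubated with 200 nmole of a 16-mer random double-stranded DNA library in Tris/NaCl/DTT/glycerol buffer (30 min, room temperature), washed and crosslinked with 0.1% formaldehyde. Proximity ligation with BsaI/T4 ligase ran for 1 h at 37 °C, before PCR amplification and sequencing on an Illumina NextSeq500. Binding signal is a hexamer's read frequency for a factor divided by its frequency for the tag-only sample.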

ETV5 = ETV5 (Homo sapiens, UniProt P41161 1-510); conditions: protein: recombinant; tags: N-terminal GST; dsDNA, one strand shown
Procedure, shortened: as §1

HSF1 = HSF1 (Homo sapiens, UniProt Q00613 1-529); conditions: protein: recombinant; tags: N-terminal GST; chain copies: 3; dsDNA, one strand shown
Procedure, shortened: as §1

SPIC = biological target: T2, SPIC (Homo sapiens, UniProt Q8N5J4 1-248); conditions: protein: recombinant; tags: N-terminal GST; dsDNA, one strand shown
T2 sequence: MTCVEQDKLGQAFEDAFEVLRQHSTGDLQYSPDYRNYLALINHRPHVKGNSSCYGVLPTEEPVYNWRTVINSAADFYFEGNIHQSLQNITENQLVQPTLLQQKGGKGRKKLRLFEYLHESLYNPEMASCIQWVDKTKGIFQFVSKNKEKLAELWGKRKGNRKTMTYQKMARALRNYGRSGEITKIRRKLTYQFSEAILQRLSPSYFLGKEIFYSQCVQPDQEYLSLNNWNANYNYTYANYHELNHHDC
Procedure, shortened: as §1

ELF4 = ELF4 (Homo sapiens, UniProt Q99607 1-663); conditions: protein: recombinant; tags: N-terminal GST; dsDNA, one strand shown
Procedure, shortened: as §1

ELK4 = biological target: T3, ELK4 (Homo sapiens, UniProt P28324-2 1-405); conditions: protein: recombinant; tags: N-terminal GST; dsDNA, one strand shown
T3 sequence: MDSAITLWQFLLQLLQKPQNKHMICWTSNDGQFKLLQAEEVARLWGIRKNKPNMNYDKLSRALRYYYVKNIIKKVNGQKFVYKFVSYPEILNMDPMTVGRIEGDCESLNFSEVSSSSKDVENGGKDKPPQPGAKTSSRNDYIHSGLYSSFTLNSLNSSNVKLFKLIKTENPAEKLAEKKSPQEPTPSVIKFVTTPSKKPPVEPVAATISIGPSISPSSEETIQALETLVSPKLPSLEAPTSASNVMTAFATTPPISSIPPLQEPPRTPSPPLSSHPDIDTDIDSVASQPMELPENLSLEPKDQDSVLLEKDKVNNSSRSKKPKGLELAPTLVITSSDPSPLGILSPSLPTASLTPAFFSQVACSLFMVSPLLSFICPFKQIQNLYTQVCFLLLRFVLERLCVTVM
Procedure, shortened: as §1

ETV2 = biological target: T4, ETV2 (Homo sapiens, UniProt O00321 1-342); conditions: protein: recombinant; tags: N-terminal GST; dsDNA, one strand shown
T4 sequence: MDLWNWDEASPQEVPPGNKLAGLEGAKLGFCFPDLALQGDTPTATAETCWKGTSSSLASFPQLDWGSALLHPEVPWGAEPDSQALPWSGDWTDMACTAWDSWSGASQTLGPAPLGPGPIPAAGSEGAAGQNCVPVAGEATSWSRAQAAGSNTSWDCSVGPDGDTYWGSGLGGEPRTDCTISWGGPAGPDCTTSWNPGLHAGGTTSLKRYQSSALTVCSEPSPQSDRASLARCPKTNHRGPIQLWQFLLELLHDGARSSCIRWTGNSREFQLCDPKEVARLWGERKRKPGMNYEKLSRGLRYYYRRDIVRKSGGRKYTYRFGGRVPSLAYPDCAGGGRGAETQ
Procedure, shortened: as §1

ELF3 = biological target: T5, ELF3 (Homo sapiens, UniProt P78545 1-371); conditions: protein: recombinant; tags: N-terminal GST; dsDNA, one strand shown
T5 sequence: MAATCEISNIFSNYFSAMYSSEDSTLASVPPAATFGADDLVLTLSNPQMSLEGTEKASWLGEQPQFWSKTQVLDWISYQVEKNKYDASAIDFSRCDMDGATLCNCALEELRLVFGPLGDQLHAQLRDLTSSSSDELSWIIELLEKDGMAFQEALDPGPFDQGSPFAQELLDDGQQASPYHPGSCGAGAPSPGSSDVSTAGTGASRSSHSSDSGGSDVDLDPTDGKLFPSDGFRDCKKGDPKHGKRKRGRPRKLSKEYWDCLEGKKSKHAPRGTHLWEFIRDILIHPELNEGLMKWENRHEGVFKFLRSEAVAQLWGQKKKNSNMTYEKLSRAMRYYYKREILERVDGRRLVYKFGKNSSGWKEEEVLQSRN
Procedure, shortened: as §1

CRX = CRX (Homo sapiens, UniProt O43186 1-299); conditions: protein: recombinant; tags: N-terminal GST; dsDNA, one strand shown
Procedure, shortened: as §1

ETV1 = ETV1 (Homo sapiens, UniProt P50549 1-477); conditions: protein: recombinant; tags: N-terminal GST; dsDNA, one strand shown
Procedure, shortened: as §1

CRX, sequence (O43186 whole entry): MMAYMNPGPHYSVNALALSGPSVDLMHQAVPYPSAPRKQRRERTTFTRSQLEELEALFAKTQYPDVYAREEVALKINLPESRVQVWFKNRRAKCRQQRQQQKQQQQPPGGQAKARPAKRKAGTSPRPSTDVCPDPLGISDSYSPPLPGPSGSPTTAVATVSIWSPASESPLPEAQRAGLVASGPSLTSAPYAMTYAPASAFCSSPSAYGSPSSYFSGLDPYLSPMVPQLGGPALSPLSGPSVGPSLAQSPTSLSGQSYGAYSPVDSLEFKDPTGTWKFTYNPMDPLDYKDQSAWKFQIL
ETV1, sequence (P50549 whole entry): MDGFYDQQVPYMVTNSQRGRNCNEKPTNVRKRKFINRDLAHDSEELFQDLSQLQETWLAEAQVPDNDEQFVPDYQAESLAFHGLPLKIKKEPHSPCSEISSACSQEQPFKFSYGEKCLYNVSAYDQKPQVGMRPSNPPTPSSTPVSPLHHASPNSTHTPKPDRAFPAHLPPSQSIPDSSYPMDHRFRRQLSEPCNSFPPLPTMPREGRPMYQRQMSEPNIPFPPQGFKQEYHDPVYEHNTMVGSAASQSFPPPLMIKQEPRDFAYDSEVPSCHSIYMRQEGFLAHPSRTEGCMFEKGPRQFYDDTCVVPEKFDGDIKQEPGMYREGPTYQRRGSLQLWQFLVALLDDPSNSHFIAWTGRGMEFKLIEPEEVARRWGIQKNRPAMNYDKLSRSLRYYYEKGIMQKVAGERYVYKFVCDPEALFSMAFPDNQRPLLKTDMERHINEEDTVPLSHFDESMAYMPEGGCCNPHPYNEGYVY
ELF4, sequence (Q99607 whole entry): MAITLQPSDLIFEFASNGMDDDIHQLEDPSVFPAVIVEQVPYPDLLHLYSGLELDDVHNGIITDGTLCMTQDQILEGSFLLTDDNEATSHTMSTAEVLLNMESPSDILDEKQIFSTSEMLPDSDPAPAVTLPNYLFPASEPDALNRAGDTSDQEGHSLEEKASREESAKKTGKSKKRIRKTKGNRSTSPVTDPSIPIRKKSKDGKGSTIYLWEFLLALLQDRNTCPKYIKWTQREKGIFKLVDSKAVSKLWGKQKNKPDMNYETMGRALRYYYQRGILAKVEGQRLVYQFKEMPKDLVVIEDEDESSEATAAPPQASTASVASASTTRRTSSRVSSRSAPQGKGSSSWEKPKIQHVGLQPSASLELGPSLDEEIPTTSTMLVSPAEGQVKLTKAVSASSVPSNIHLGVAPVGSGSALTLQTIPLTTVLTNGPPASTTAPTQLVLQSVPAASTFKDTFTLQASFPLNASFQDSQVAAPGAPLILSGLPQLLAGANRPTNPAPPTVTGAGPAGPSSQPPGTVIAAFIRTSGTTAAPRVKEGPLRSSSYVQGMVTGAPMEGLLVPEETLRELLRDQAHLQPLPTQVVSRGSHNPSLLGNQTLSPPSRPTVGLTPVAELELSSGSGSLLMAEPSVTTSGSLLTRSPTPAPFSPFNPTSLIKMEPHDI
HSF1, sequence (Q00613 whole entry): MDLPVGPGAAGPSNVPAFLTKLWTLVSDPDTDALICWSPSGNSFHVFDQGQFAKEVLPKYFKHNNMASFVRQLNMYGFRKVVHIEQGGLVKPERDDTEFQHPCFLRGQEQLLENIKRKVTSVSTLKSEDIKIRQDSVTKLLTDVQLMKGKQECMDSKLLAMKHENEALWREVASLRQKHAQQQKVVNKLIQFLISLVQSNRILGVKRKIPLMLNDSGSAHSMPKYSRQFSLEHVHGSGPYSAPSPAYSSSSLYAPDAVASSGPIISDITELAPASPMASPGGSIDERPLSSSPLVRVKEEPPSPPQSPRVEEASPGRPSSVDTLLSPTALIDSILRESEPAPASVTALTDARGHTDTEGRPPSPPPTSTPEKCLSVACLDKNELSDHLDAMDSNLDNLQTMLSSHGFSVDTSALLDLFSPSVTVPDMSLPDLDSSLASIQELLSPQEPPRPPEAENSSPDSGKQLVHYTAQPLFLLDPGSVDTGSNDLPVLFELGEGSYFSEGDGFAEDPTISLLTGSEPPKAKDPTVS
ETV5, sequence (P41161 whole entry): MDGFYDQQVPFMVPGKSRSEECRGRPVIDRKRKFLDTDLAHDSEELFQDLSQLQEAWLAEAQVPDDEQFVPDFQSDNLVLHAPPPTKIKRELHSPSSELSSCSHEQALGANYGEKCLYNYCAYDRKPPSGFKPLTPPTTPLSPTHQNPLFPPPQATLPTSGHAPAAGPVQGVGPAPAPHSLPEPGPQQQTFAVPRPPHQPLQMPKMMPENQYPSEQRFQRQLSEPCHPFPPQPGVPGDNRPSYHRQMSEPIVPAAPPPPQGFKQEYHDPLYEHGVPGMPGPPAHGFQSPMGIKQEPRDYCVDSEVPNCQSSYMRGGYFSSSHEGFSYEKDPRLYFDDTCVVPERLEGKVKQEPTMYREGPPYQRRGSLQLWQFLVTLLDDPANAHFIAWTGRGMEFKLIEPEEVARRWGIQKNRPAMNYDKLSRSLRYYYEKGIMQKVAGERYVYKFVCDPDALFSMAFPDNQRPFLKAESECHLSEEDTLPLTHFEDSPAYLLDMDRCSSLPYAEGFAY

Sequence: CTCTTA
- binding signal (FEV): 1.34 fold enrichment (6-mer frequency, TF over GST control)
- binding signal (ETV5): 1.41 fold enrichment (6-mer frequency, TF over GST control)
- binding signal (HSF1): 1.52 fold enrichment (6-mer frequency, TF over GST control)
- binding signal (SPIC): 1.4 fold enrichment (6-mer frequency, TF over GST control)
- binding signal (ELF4): 1.32 fold enrichment (6-mer frequency, TF over GST control)
- binding signal (ELK4): 1.34 fold enrichment (6-mer frequency, TF over GST control)
- binding signal (ETV2): 1.49 fold enrichment (6-mer frequency, TF over GST control)
- binding signal (ELF3): 1.27 fold enrichment (6-mer frequency, TF over GST control)
- binding signal (CRX): 2.2 fold enrichment (6-mer frequency, TF over GST control)
- binding signal (ETV1): 1.38 fold enrichment (6-mer frequency, TF over GST control)

Sequence: TCTATC
- binding signal (FEV): 1.16 fold enrichment (6-mer frequency, TF over GST control)
- binding signal (ETV5): 1.19 fold enrichment (6-mer frequency, TF over GST control)
- binding signal (HSF1): 1.43 fold enrichment (6-mer frequency, TF over GST control)
- binding signal (SPIC): 1.23 fold enrichment (6-mer frequency, TF over GST control)
- binding signal (ELF4): 1.25 fold enrichment (6-mer frequency, TF over GST control)
- binding signal (ELK4): 1.24 fold enrichment (6-mer frequency, TF over GST control)
- binding signal (ETV2): 1.27 fold enrichment (6-mer frequency, TF over GST control)
- binding signal (ELF3): 1.29 fold enrichment (6-mer frequency, TF over GST control)
- binding signal (CRX): 1.32 fold enrichment (6-mer frequency, TF over GST control)
- binding signal (ETV1): 1.16 fold enrichment (6-mer frequency, TF over GST control)

Sequence: TCCATA
- binding signal (FEV): 1.21 fold enrichment (6-mer frequency, TF over GST control)
- binding signal (ETV5): 1.3 fold enrichment (6-mer frequency, TF over GST control)
- binding signal (HSF1): 1.44 fold enrichment (6-mer frequency, TF over GST control)
- binding signal (SPIC): 1.3 fold enrichment (6-mer frequency, TF over GST control)
- binding signal (ELF4): 1.2 fold enrichment (6-mer frequency, TF over GST control)
- binding signal (ELK4): 1.25 fold enrichment (6-mer frequency, TF over GST control)
- binding signal (ETV2): 1.19 fold enrichment (6-mer frequency, TF over GST control)
- binding signal (ELF3): 1.11 fold enrichment (6-mer frequency, TF over GST control)
- binding signal (CRX): 1.48 fold enrichment (6-mer frequency, TF over GST control)
- binding signal (ETV1): 1.32 fold enrichment (6-mer frequency, TF over GST control)

Sequence: TAATAT
- binding signal (FEV): 1.25 fold enrichment (6-mer frequency, TF over GST control)
- binding signal (ETV5): 1.26 fold enrichment (6-mer frequency, TF over GST control)
- binding signal (HSF1): 1.58 fold enrichment (6-mer frequency, TF over GST control)
- binding signal (SPIC): 1.16 fold enrichment (6-mer frequency, TF over GST control)
- binding signal (ELF4): 1.28 fold enrichment (6-mer frequency, TF over GST control)
- binding signal (ELK4): 1.37 fold enrichment (6-mer frequency, TF over GST control)
- binding signal (ETV2): 1.31 fold enrichment (6-mer frequency, TF over GST control)
- binding signal (ELF3): 1.25 fold enrichment (6-mer frequency, TF over GST control)
- binding signal (CRX): 2.01 fold enrichment (6-mer frequency, TF over GST control)
- binding signal (ETV1): 1.27 fold enrichment (6-mer frequency, TF over GST control)

Sequence: TTATGG
- binding signal (FEV): 1.33 fold enrichment (6-mer frequency, TF over GST control)
- binding signal (ETV5): 1.39 fold enrichment (6-mer frequency, TF over GST control)
- binding signal (HSF1): 1.74 fold enrichment (6-mer frequency, TF over GST control)
- binding signal (SPIC): 1.53 fold enrichment (6-mer frequency, TF over GST control)
- binding signal (ELF4): 1.31 fold enrichment (6-mer frequency, TF over GST control)
- binding signal (ELK4): 1.24 fold enrichment (6-mer frequency, TF over GST control)
- binding signal (ETV2): 1.45 fold enrichment (6-mer frequency, TF over GST control)
- binding signal (ELF3): 1.53 fold enrichment (6-mer frequency, TF over GST control)
- binding signal (CRX): 2.62 fold enrichment (6-mer frequency, TF over GST control)
- binding signal (ETV1): 1.41 fold enrichment (6-mer frequency, TF over GST control)

Sequence: AAGTTC
- binding signal (FEV): 1.29 fold enrichment (6-mer frequency, TF over GST control)
- binding signal (ETV5): 1.47 fold enrichment (6-mer frequency, TF over GST control)
- binding signal (HSF1): 1.94 fold enrichment (6-mer frequency, TF over GST control)
- binding signal (SPIC): 1.54 fold enrichment (6-mer frequency, TF over GST control)
- binding signal (ELF4): 1.35 fold enrichment (6-mer frequency, TF over GST control)
- binding signal (ELK4): 1.41 fold enrichment (6-mer frequency, TF over GST control)
- binding signal (ETV2): 1.22 fold enrichment (6-mer frequency, TF over GST control)
- binding signal (ELF3): 1.47 fold enrichment (6-mer frequency, TF over GST control)
- binding signal (CRX): 1.22 fold enrichment (6-mer frequency, TF over GST control)
- binding signal (ETV1): 1.34 fold enrichment (6-mer frequency, TF over GST control)

Sequence: AACAAC
- binding signal (FEV): 1.26 fold enrichment (6-mer frequency, TF over GST control)
- binding signal (ETV5): 1.24 fold enrichment (6-mer frequency, TF over GST control)
- binding signal (HSF1): 1.14 fold enrichment (6-mer frequency, TF over GST control)
- binding signal (SPIC): 1.2 fold enrichment (6-mer frequency, TF over GST control)
- binding signal (ELF4): 1.26 fold enrichment (6-mer frequency, TF over GST control)
- binding signal (ELK4): 1.27 fold enrichment (6-mer frequency, TF over GST control)
- binding signal (ETV2): 1.34 fold enrichment (6-mer frequency, TF over GST control)
- binding signal (ELF3): 1.31 fold enrichment (6-mer frequency, TF over GST control)
- binding signal (CRX): 1.04 fold enrichment (6-mer frequency, TF over GST control)
- binding signal (ETV1): 1.23 fold enrichment (6-mer frequency, TF over GST control)

Sequence: TAGTGG
- binding signal (FEV): 1.21 fold enrichment (6-mer frequency, TF over GST control)
- binding signal (ETV5): 1.11 fold enrichment (6-mer frequency, TF over GST control)
- binding signal (HSF1): 1.33 fold enrichment (6-mer frequency, TF over GST control)
- binding signal (SPIC): 1.24 fold enrichment (6-mer frequency, TF over GST control)
- binding signal (ELF4): 1.15 fold enrichment (6-mer frequency, TF over GST control)
- binding signal (ELK4): 1.37 fold enrichment (6-mer frequency, TF over GST control)
- binding signal (ETV2): 1.15 fold enrichment (6-mer frequency, TF over GST control)
- binding signal (ELF3): 1.1 fold enrichment (6-mer frequency, TF over GST control)
- binding signal (CRX): 1.52 fold enrichment (6-mer frequency, TF over GST control)
- binding signal (ETV1): 1.14 fold enrichment (6-mer frequency, TF over GST control)
